# Assay results published in the supplement of paper PMC6555819.
# What was measured:
# Experiment in all cases: PBM binding z-score (relative to random genomic background probes); higher = stronger binding; sequences stand for … in GC…GCGATTGACAGCGTAGAATGAAGG
# [1] = test system: RARb homodimer (NR concentration 270 nM)
# How it was run: (§1)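 For binding z-scores, the reference was random background probes on custom Agilent 4×180K protein-binding microarrays. These arrays were incubated 1 h with ligand-free nuclear receptor dimers in PBS pH 7.4, 2% milk, 0.02% Triton X-100, 1 mM DTT, 0.2 mg/mL BSA and 0.4 mg/ml salmon testes DNA. Fluorescence was scanned after antibody detection of each partner (one per run) and regression-normalized.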
# [2] = test system: RARg:RXRa (NR concentration 270 nM, RXRa partner concentration 90 nM)
# How it was run: as §1
# [3] = test system: RARg homodimer (NR concentration 270 nM)
# How it was run: as §1
# [4] = test system: RXRa DBDmut IVT, anti-RXR (DBD mutation: RXRa K156A/R161A, NR concentration 90 nM)
# How it was run: as §1
# [5] = test system: RXRa homodimer (NR concentration 180 nM)
# How it was run: as §1
# [6] = test system: THRa:RXRa (NR concentration 90 nM, RXRa partner concentration 90 nM)
# How it was run: as §1
# [7] = test system: THRa homodimer (NR concentration 90 nM)
# How it was run: as §1
# [8] = test system: VDR homodimer (NR concentration 270 nM)
# How it was run: as §1
Sequence,PBM binding z-score [1],PBM binding z-score [2],PBM binding z-score [3],PBM binding z-score [4],PBM binding z-score [5],PBM binding z-score [6],PBM binding z-score [7],PBM binding z-score [8]
ACAGACAGGTGAGTGACGGTAACTCAGCTGGACG,-0.222,0.269,0.362,-0.203,0.416,-0.128,-0.727,-0.577
TCGAATAGGTTACCAATGGGGCATTCAGCTTTCT,1.21,2.11,0.782,1.09,1.39,0.655,-0.381,-0.151
TCAGATAGGTAATACAGGTGAAAGTCGGCATCTA,0.54,0.562,0.364,1.27,1.03,0.795,0.181,0.187
TCTTGTAGATCAAGCAGGTTAACAAAGCCTGAGT,0.14,0.253,0.0907,0.714,0.594,0.705,-0.265,0.178
ACTAGCAGGCCAAGTTTGGGTCCCTCAAACAAAG,-0.155,-0.211,-0.235,-0.528,-0.565,0.0407,-0.344,-0.397
CTCGAAAGGTCGTGCCCAGGTGAGTATACCAAAC,2.89,5.31,3.78,1.72,5.09,3.87,0.947,1.31
CCTTACGGGTCAAGGTTATAGCTCGGGTGGTACG,3.57,4.65,4.28,0.811,4.81,3.01,1.1,1.18
CCCTACGGGTCACTCCAGGTTATAGCATCGGAGT,3.22,4.52,4.67,0.434,4.72,4.94,0.457,1.79
TATCGGAGGACACGAAGGTCAGAGCTTTCCAGAG,3.47,3.17,3.73,0.00455,1.79,2.88,0.977,1.46
ATCGAAAGGTCGAGGTGGGTATAGAGAAAGGGAA,3.07,4.26,4.29,1.35,4.24,2.64,0.668,1.09
TCATATAGGTAAAGGCGAAAGTCGAACGATATGA,-0.012,0.425,0.439,0.563,0.727,-0.186,-0.507,-0.251
CAGCCTGGGTCAGGGCCAGTATAGGAGGAACGTT,2.07,2.63,2.76,-1.29,1.51,1.09,-0.124,-0.545
GCAAGTTGGTCAGTAAAAGGTCACACACCGGTCG,5.2,5.36,4.48,0.685,5.47,3.61,1.82,1.96
TCTAGTTGGTCACGGAGGTCGCACACGACGGGTA,2.48,2.11,2.3,0.614,2.16,1.91,0.625,1.18
AATACAGGTTCACTAGGCCAGAGTAGGTACGAAT,1.25,1.84,1.4,4.16,2.15,1.12,0.232,4.64
ACAATGAGGTTATTAAGATCAGGGAATTGCGGTC,1.27,1.45,1.33,2.17,1.83,2.23,1.09,1.61
CGAACTAGGTCAGAACAGGACAGTGAGGGATGAT,2.12,2.44,3.18,0.709,1.47,3.57,0.102,-0.141
ATCTATAGGTAAAGTTCAGTGAAAGATCGATAGA,2.35,2.02,2.38,1.21,1.51,0.707,-0.456,1.95
TAGCCTAGGTCTTTGGGCCAGTATAGTACGCATC,-0.337,-0.253,-0.164,-0.783,-0.392,-0.218,-0.674,-0.826
ATACCAAGGTGATCGTGAGGTCGTTGTTACTAAC,1.7,1.78,0.637,0.951,1.21,3.27,2.64,3.22
CACACTAGGTCACGAAAGGTCAAAGTCGAATGAC,5.91,7.95,8.87,2.87,8.16,5.26,3.18,3.49
ATATGTAGGTTAGCTCGGGTCATTCAGACTAGGC,2.89,2.48,2.04,0.986,3.02,4.98,2.7,2.6
AGCTCTAGGTAAGACTCAGTTCAGTGAAGAACGC,0.218,-0.161,-0.269,0.149,-0.208,0.465,0.312,1.14
CGAACTAGGTCAAGGACAGTGCATCTCCGCACGC,3.51,4.21,4.75,1.45,2.72,3.28,2.03,0.69
TCTTGTAGATCAACATGAGGTTAAGAAAGATCGA,0.695,1.12,0.455,0.475,1.27,2.18,0.657,0.413
AGAATGAGGTTATTAAGATCTGGGAATTGCGGTC,0.732,1.04,0.692,2.16,1.77,1.99,0.599,0.954
TATACAGGGTCAAAGGCCAGAGGACGAATGTCGA,3.52,5.92,5.44,2.95,7.17,3.5,0.968,2.9
ACTCGGAGGACCAAGGTCAGAGCTACGCCAGTGA,2.9,2.35,2.61,0.197,2.03,2.44,1.17,0.899
CAAACTAGGTCACGAAGGGTCAAAGTCGAATGAC,5.36,7.01,7.66,2.33,7.15,4.95,2,3.79
